From PubChem
HTR5A ag – activates human HTR5A in OPRM1-OPRD1 agonist counter-screen; activation, % at 9.3 µM; P47898; HTR5A agonist assay, luminescence, cell-based; AID 504692; 0.61% of 340,000 active; in the data active means activation mostly above about 9.5%, no sharp cut-off; inactive means mostly below about 7.6%
HTR5A inv ag – inverse agonist of human HTR5A in OPRM1-OPRD1 counter-screen. P47898. HTR5A cell line, luminescence, inverse agonism. inhibition, % at 9.3 µM. 0.083% of 340,000 active. AID 504634; in the data active means inhibition mostly above about 23%, no sharp cut-off; inactive means mostly below about 18%
OPRM1-OPRD1 inv – inverse agonist of human OPRM1-OPRD1 heterodimerization; inhibition, % at 9.3 µM; cell-based MOR-DOR heterodimer luminescence, inverse agonism; 0.21% of 340,000 active; P35372+P41143; in the data active means inhibition above about 22%, passing the limit was not always enough
m5-HT2A agonist – agonists of mouse serotonin 5-HT2A receptor (HTR2A); CHO-K1 mHTR2A beta-arrestin complementation, luminescence; percent of 30 µM serotonin response; AID 624169; 0.66% of 360,000 active; activation, % at 7.6 µM;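 active means activation above a run cutoff, the mean activation of all tested compounds plus 3 SD, cut at about 14% in these data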
Target sequence (P35363 whole entry, looked up): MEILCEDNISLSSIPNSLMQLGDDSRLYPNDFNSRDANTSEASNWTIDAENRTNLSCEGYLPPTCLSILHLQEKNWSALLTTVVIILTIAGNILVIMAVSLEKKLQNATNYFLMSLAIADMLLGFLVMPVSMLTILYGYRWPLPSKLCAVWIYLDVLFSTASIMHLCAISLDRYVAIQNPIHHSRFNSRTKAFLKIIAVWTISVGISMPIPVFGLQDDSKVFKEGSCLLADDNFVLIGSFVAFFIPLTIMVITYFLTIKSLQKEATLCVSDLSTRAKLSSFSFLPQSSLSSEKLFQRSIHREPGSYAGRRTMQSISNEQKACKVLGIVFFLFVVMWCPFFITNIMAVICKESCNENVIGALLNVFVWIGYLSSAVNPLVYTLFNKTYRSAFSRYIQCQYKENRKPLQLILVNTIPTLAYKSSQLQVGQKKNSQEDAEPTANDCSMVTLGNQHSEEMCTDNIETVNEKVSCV
OPRM1-OPRD1 ag – OPRM1-OPRD1 heterodimerization agonism | P35372+P41143 | cells, luminescence | activation, % at 9.3 µM | 0.3% of 340,000 active | AID 504326; in the data active means activation above about 18%
MOR ag counter – counter-screen for mouse HTR2A agonists: human mu opioid receptor agonists; shares compounds with m5-HT2A agonist; U2OS OPRM1 beta-arrestin PathHunter, luminescence; DMSO 0%, DAMGO 9.3 µM 100%; activation, % at 9.3 µM; 5.3% of 2,300 active;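 active means mean activation above the mean of DMSO-only wells plus 3 SD, cut at about 0.5% in these data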
m5-HT2A ag conf – mouse HTR2A agonism confirmed; shares compounds with m5-HT2A agonist; CHO-K1 PathHunter beta-arrestin recruitment, luminescence; DMSO 0%, 30 µM serotonin 100%; activation, % at 7.6 µM; 19% of 2,300 active; AID 624381;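 active means mean activation across triplicates above the hit threshold derived in the original primary screen, cut at about 15% in these data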
Of the large screens only hits and unclear results are named; the others gave an inactive call (follow-up assays come after a bar, where shown). Compounds with a hit are over-represented: about 1.6% of the library has one in this group of screens.

NC1=C(Cl)C(=O)c2ccccc2C1=O	m5-HT2A agonist 17 | MOR ag counter inactive | m5-HT2A ag conf inactive
COc1cccc(C2N(c3cccc(Cl)c3)C(=O)C3CCCN32)c1OC (stereo not drawn)	m5-HT2A agonist 17 | MOR ag counter inactive | m5-HT2A ag conf inactive
CCSC1=NN2CCS(=O)(=O)N=C2S1	none
CCCCN(C)C(=O)c1sc(=O)n(Cc2ccccc2C#N)c1C	none (no result: HTR5A ag, HTR5A inv ag, OPRM1-OPRD1 inv, OPRM1-OPRD1 ag)
O=C(O)C1CCCCC1C(=O)NCCc1ccccc1 (stereo not drawn)	m5-HT2A agonist 15.4 | MOR ag counter inactive | m5-HT2A ag conf inactive
CC(C)C(NC(=O)/C(=C\c1ccco1)NC(=O)c1ccco1)C(=O)O (stereo not drawn)	m5-HT2A agonist 19.1 | MOR ag counter inactive | m5-HT2A ag conf inactive
Cc1cccc(C)c1OCC(=O)NC1CC1	none
O=C(O)CCC(=O)N1CCN(c2nc3ccccc3s2)CC1	m5-HT2A agonist 45 | MOR ag counter inactive | m5-HT2A ag conf inactive
COc1cccc(-c2cc(N3CCN(C(=O)c4ccoc4)CC3)n3nc(-c4cccc(Cl)c4)cc3n2)c1	m5-HT2A agonist 16 (no result: HTR5A ag, HTR5A inv ag, OPRM1-OPRD1 inv, OPRM1-OPRD1 ag) | MOR ag counter inactive | m5-HT2A ag conf inactive
Cc1csc2c(N3CCN(C(=S)Nc4ccc(C(F)(F)F)cc4)CC3)ncnc12	m5-HT2A agonist 31.8 | MOR ag counter inactive | m5-HT2A ag conf inactive
O=C(O)CN1CCN(Cc2ccc(F)cc2Cl)C1=O	none
Cc1ccsc1CNC(=O)C1(C)CCCN1CC(C)C (stereo not drawn)	none (no result: HTR5A ag, HTR5A inv ag, OPRM1-OPRD1 inv, OPRM1-OPRD1 ag)
CCOC(=O)[C@]12CCCC=C1N(Cc1cccc3ccccc13)C(=O)[C@H](CC(=O)NCCCN1CCCC1=O)C2	none (no result: HTR5A ag, HTR5A inv ag, OPRM1-OPRD1 inv, OPRM1-OPRD1 ag)
CCC(C)N(C(=O)COC(=O)CSc1ccc(C)c(C)c1)C1CCS(=O)(=O)C1 (stereo not drawn)	m5-HT2A agonist 15 | MOR ag counter inactive | m5-HT2A ag conf inactive
COc1ccc(NC(=O)NN2CCN(C)CC2)cc1	none
O=C(CCC(=O)OCc1ccc([N+](=O)[O-])cc1)Nc1ccccc1Cl	none
CC(CCc1ccccc1)NC(=O)CN1CCc2ccccc2C1 (stereo not drawn)	m5-HT2A agonist 25 | MOR ag counter inactive | m5-HT2A ag conf 60
Cc1ccc(C(=O)NCCNC(=O)c2ccc(C)o2)o1	none
CC(=O)N1CCc2cc(C(=O)CN3CCN(c4ccccn4)CC3)ccc21	m5-HT2A agonist 18 | MOR ag counter inactive | m5-HT2A ag conf 117
COc1ccc(NC(=O)CSc2nc3ccc(Nc4nc(N5CCOCC5)nc(N5CCOCC5)n4)cc3s2)cc1	m5-HT2A agonist 15 | MOR ag counter inactive | m5-HT2A ag conf 18
OC(c1ccc(F)c(F)c1)c1nc(-c2cnc3ccccc3c2)cs1 (stereo not drawn)	none (no result: HTR5A ag, HTR5A inv ag, OPRM1-OPRD1 inv, OPRM1-OPRD1 ag)
COc1ccc2[nH]cc(CCNC(=O)Cc3c(F)cccc3Cl)c2c1	none
Cn1c(Cn2c(=O)sc3ccccc32)nnc1SCC(=O)Nc1ccccc1	m5-HT2A agonist 20.5 | MOR ag counter inactive | m5-HT2A ag conf inactive
C(=N\N1CCN(Cc2ccccc2)CC1)/c1ccccc1	none
O=C(Nc1ccc2c(c1)OCO2)c1c[nH]c(=O)n(-c2ccc(F)cc2)c1=O	m5-HT2A agonist 14.9 | MOR ag counter inactive | m5-HT2A ag conf inactive
COc1ccc(S(=O)(=O)N2CCCCC2c2cc(C(=O)NCc3cccnc3)no2)cc1 (stereo not drawn)	none (no result: HTR5A ag, HTR5A inv ag, OPRM1-OPRD1 inv, OPRM1-OPRD1 ag)
CC(Oc1ccc([N+](=O)[O-])cc1)C(=O)NCC1CCCO1 (stereo not drawn)	none
OCCNc1nc2ccccc2nc1NCCO	m5-HT2A agonist 23 | MOR ag counter inactive | m5-HT2A ag conf inactive
O=C(COC(=O)Cc1c(Cl)cccc1Cl)NCc1ccccc1	none (no result: HTR5A ag, HTR5A inv ag, OPRM1-OPRD1 inv, OPRM1-OPRD1 ag)
COC(=O)[C@H](Cc1ccccc1)NC(=O)/C=C/[C@H]1O[C@@H](n2ccc(=O)[nH]c2=O)[C@H](O)[C@@H]1O	none (no result: HTR5A ag, HTR5A inv ag, OPRM1-OPRD1 inv, OPRM1-OPRD1 ag)
CC(CCc1ccccc1)NC(=O)CNC(=O)N1CC(=O)Nc2ccccc21 (stereo not drawn)	m5-HT2A agonist 15 | MOR ag counter inactive | m5-HT2A ag conf inactive
COc1ccccc1NC(=O)N(C)C[C@@H]1OCc2cnnn2CCCC(=O)N([C@@H](C)CO)C[C@@H]1C	none (no result: HTR5A ag, HTR5A inv ag, OPRM1-OPRD1 inv, OPRM1-OPRD1 ag)
COc1ccc(NC(=O)CSc2nc3ccccc3nc2N2CCOCC2)c(OC)c1	m5-HT2A agonist 16 | MOR ag counter inactive | m5-HT2A ag conf inactive
CC(C)(C)c1ccc(-n2ncc3c2CCCC3NC(=O)c2ccco2)cc1 (stereo not drawn)	none (no result: HTR5A ag, HTR5A inv ag, OPRM1-OPRD1 inv, OPRM1-OPRD1 ag)
COCCNc1nc(Oc2cccc3ccccc23)c2sccc2n1	none (no result: HTR5A ag, HTR5A inv ag, OPRM1-OPRD1 inv, OPRM1-OPRD1 ag)
CC(S(=O)(=O)c1ccccc1)S(=O)(=O)c1ccccc1	none (no result: HTR5A ag, HTR5A inv ag, OPRM1-OPRD1 inv, OPRM1-OPRD1 ag)
Oc1ccccc1/C=N/n1c2ccccc2c2ccccc21	m5-HT2A agonist 16 | MOR ag counter inactive | m5-HT2A ag conf inactive
CC(C)Oc1ccc(C(=O)Nc2ccc(N3CCN(C(=O)c4ccco4)CC3)cc2)cc1	m5-HT2A agonist 15 | MOR ag counter inactive | m5-HT2A ag conf inactive
O=C(Nc1ccccn1)c1ccc(CN(c2ccccc2)S(=O)(=O)c2ccccc2)cc1	none
O=S(=O)(NC1=NCCCCC1)c1cc(F)ccc1F	m5-HT2A agonist 22.4 | MOR ag counter inactive | m5-HT2A ag conf inactive
OCCC1CN(Cc2ccncc2)CCN1C1CCCC1 (stereo not drawn)	none
COc1cc(OC)cc(-c2c(Sc3ccccc3)c3cc(-c4ccc5c(c4)OCCO5)ccc3n2C)c1	none (no result: HTR5A ag, HTR5A inv ag, OPRM1-OPRD1 inv, OPRM1-OPRD1 ag)
OC(COc1ccc(Cl)cc1)CN1CCN(c2ccccn2)CC1 (stereo not drawn)	none
Cc1cc(OC(C)C(=O)N(Cc2ccco2)C2CCS(=O)(=O)C2)cc(C)c1Cl (stereo not drawn)	m5-HT2A agonist 17 | MOR ag counter inactive | m5-HT2A ag conf inactive
O=C(CC[C@H]1O[C@@H](n2ccc(=O)[nH]c2=O)[C@H](O)[C@@H]1O)N[C@@H](Cc1ccccc1)C(=O)NCC1CCCO1 (stereo partly drawn)	none (no result: HTR5A ag, HTR5A inv ag, OPRM1-OPRD1 inv, OPRM1-OPRD1 ag)
COc1ccc2oc(C(=O)N3CCN(C(=O)c4ccco4)CC3)c(C)c2c1	m5-HT2A agonist 14.5 | MOR ag counter inactive | m5-HT2A ag conf inactive
O=C(Nc1ccc(CN2CCOCC2)cc1)c1ccc2ccccc2c1	none
Cc1noc(C)c1CSCC(=O)N(C)CC(=O)Nc1ccc(Cl)cc1	none
Cc1ccc(S(=O)(=O)NCC(=O)N2CCCCC2)cc1	m5-HT2A agonist 14 | MOR ag counter inactive | m5-HT2A ag conf inactive
CC(C)(C)C(=O)Cn1c(=N)n(Cc2ccccc2)c2ccccc21	none
